Results filed as inconclusive are left out. A number with no mark means an inactive call. The source made the active and inactive calls. Calls come from the whole dose curve; as a rule, active = well fitted cell-killing curve with a large enough effect; inconclusive = small, poorly fitted or top-dose-only effect, or effect the other way; inactive = no such curve, though single readings can be large or run the other way.

The results in this text go back to PubChem BioAssay (NCATS).
Potency is the fitted concentration of half-maximal effect.

This experiment in a line: Quantitative High-Throughput drug screen in 47 multiple myeloma cell lines against the NCATS MIPE library collection: MM1R_ATCC cell viability assay (AID 1918981). Note: nearly all actives have a fitted effect of over 35% in size. To be noted: MM1R multiple myeloma cells, CellTiter-Glo viability, 48 h; series mostly up to 45.8 µM; viability (% of control): at the top concentration. The source says: PI: Beverly A. Mock Ph.D.
Laboratory of Cancer Biology and Genetics,
Center for Cancer Research, National Cancer Institute,
National Institute of Health, Bethesda, Maryland
Drug resistance and disease progression are common in multiple myeloma (MM) patients, underscoring the need for new therapeutic combinations. […] We hypothesized that effective combinations would reduce MYC expression and enhance p16 activity. […] These preclinical data identify potentially useful drug combinations for evaluation in drug-resistant MM and reveal potential mechanisms of combined drug sensitivity.
Described herein is the primary MIPE qHTS used to cherrypick compounds. Validated compounds were then further tested for potential synergistic activiy.
[1] Peat TJ, Gaikwad SM, Dubois W, Gyabaah-Kessie N, Zhang S, Gorjifard S, Phyo Z, Andres M, Hughitt VK, Simpson RM, Miller MA, Girvin AT, Taylor A, Williams D, D'Antonio N, Zhang Y, Rajagopalan A, Flietner E, Wilson K, Zhang X, Shinn P, Klumpp-Thomas C, McKnight C, Itkin Z, Chen L, Kazandijian D, Zhang J, Michalowski AM, Simmons JK, Keats J, Thomas CJ, Mock BA. Drug combinations identified by high-throughput screening promote cell cycle transition and upregulate Smad pathways in myeloma. Cancer Lett. 2023 Aug 1;568:216284. doi: 10.1016/j.canlet.2023.216284. Epub 2023 Jun 24. PMID: 37356470; PMCID: PMC10408729.
SEQUENCE No. (e.g., 1, 2, 3, etc.); […] (e.g., Cells, Incubation, Reagent, etc.); VALUE and DESCRIPTION.
1; Cells; 5 uL; white, solid bottom 1536-well Greiner assay plate.
2; Compounds; 23 nL; Kalypsis pin tool (Wako USA) equipped with a 1536-well pin head to transfer to the assay plates.
3; Incubation; 48 hours; 37C incubation.
4; Reagent;5uL; CellTiter Glo (Promega).
5; Detector; 425V; Luminescence; Viewlux PerkinElmer.
NOTES (numbers refer to Sequence numbers above)
1. The cell-based screening methods employed in this study were like those previously published. Briefly, the corresponding myeloma cell lines were screened in 1,536-well plates with 500 cells, 5-uL per well for inhibition of cell viability (assessed by measuring ATP levels with CellTiterGlo).
2. NCATS MIPE 4.0 library of approved and investigational drugs were added using the Kalypsis pin tool. Wells treated with DMSO only for 100% viability and media only for 0% viability were used as controls.
3. The assay plates were covered and incubated for 48 hours in a 37C, 5% CO2 incubator with controlled humidity.
4. After 48 hours, CellTilter-GloTM luminescent substrate mix (Promega) reagent was added to the assay plate and plates we incubated for 5 min at room temperature.
5. Signal was measured as median relative luminescence units on a ViewLux (PerkinElmer) multiplate reader.
[1] Heske CM, Davis MI, Baumgart JT, Wilson K, Gormally MV, Chen L, Zhang X, Ceribelli M, Duveau DY, Guha R, Ferrer M, Arnaldez FI, Ji J, Tran HL, Zhang Y, Mendoza A, Helman LJ, Thomas CJ. Matrix Screen Identifies Synergistic Combination of PARP Inhibitors and Nicotinamide Phosphoribosyltransferase (NAMPT) Inhibitors in Ewing Sarcoma. Clin Cancer Res. 2017 Dec 1;23(23):7301-7311. doi: 10.1158/1078-0432.CCR-17-1121. Epub 2017 Sep 12. PMID: 28899971; PMCID: PMC6636827.
For the molecule `Cc1ccc(C(=O)Nc2ccc(CN3CCN(C)CC3)c(C(F)(F)F)c2)cc1C#Cc1cnc2cccnn12`, the Potency is 3.32 µM (active).
On the same count and under the same terms, the result for `C[C@@H]1CN(CC(=O)Nc2ccc3c(c2)Cc2cccc(-c4cc(=O)cc(N5CCOCC5)o4)c2S3)C[C@H](C)O1` reads 16.6 µM (active).
`CN1CCN(c2cc(C(=O)Nc3ccc4c(c3)-c3c(c(C(N)=O)nn3-c3ccc(F)cc3)CC4)c(Cl)cn2)CC1`: the Potency is 20.9 µM (active).
As to `Cc1ccc(-c2ncn(-c3ccc(Nc4nccc(-c5cccc(N6CCOCC6)c5)n4)cc3)n2)cn1`, the Potency is 0.105 µM (active).
With `CC1(O)CC(c2nc(-c3ccc4ccc(-c5ccccc5)nc4c3)c3c(N)nccn23)C1` (stereo not given), the Potency was 0.187 µM (active).
As for `O=C(c1cncc(Br)c1)N1CCC(N2CCCC2)CC1`, the “viability (% of control)” value is 124%.
In the case of `O=C(Nc1cn[nH]c1-c1nc2ccc(CN3CCOCC3)cc2[nH]1)NC1CC1`, the Potency was 2.96 µM (active).
On to `COc1c(N2C[C@@H]3CCCN[C@H]3C2)c(F)cc2c(=O)c(C(=O)O)cn(C3CC3)c12`, for which the “viability (% of control)” value is 113%.
As to `COc1cc2c(Oc3ccc(-c4cnc(Nc5ccc(F)cc5)n(C)c4=O)cc3F)ccnc2cc1OCCCN1CCOCC1`, the Potency is 3.72 µM (active).
Regarding `O=C(Nc1cc(C(F)(F)F)cc(C(F)(F)F)c1)c1cc(Cl)ccc1O`, the Potency was 1.05 µM (active).
Take `COc1cc2c(Oc3ccc4[nH]c(C)cc4c3F)ncnc2cc1OCCCN1CCCC1`: the Potency was 26.4 µM (active).
Take `CC(C)CC(=O)Nc1n[nH]c2c1CN(C(=O)C1CCN(C)CC1)C2(C)C`: the Potency was 0.662 µM (active).
Regarding `O=C(O)c1ccc2c(c1)nc(Nc1cccc(Cl)c1)c1ccncc12`, the Potency was 10.5 µM (active).
For `CC(C)Nc1cc(C(F)(F)F)cc2nc(NC(=O)c3cccnc3)nn12`, the “viability (% of control)” value is 114%.
On to `Cn1cc(-c2ccncc2)c(-c2ccc(OCc3ccc4ccccc4n3)cc2)n1`, for which the Potency was 10.5 µM (active).
Turning to `CC(=O)Nc1nc(C)c(-c2ccc(Cl)c(S(=O)(=O)NCCO)c2)s1`, the Potency was 7.43 µM (active).
Regarding `NC(=O)Nc1cc(-c2cccc(F)c2)sc1C(=O)N[C@H]1CCCNC1`, the Potency is 0.148 µM (active).
In the case of `Cc1[nH]nc2ccc(-c3cncc(OC[C@@H](N)Cc4ccccc4)c3)cc12`, the Potency was 1.32 µM (active).
Take `C1=CCOCc2cc(ccc2OCCN2CCCC2)Nc2nccc(n2)-c2cccc(c2)OCC1`: the Potency was 2.64 µM (active).
For the molecule `CC(C)(C)OC(=O)Nc1ccc(-c2cc(C(=O)NCCCCCCC(=O)NO)no2)cc1`, the Potency is 1.87 µM (active).
In the case of `CS(=O)(=O)c1ccc(-c2cnc(N)c(C(=O)Nc3ccccc3)n2)cc1`, the Potency is 5.26 µM (active).
As for `Cc1coc2c1C(=O)C(=O)c1c-2ccc2c1CCCC2(C)C`, the Potency was 18.7 µM (active).
Take `O=c1c2ccccc2nc2n1CCc1c-2[nH]c2ccccc12`: the “viability (% of control)” value is 110%.
Take `CNc1nccc(-c2cccnc2Oc2cc(C(=O)Nc3cccc(C(F)(F)F)c3)ccc2C)n1`: the Potency was 20.9 µM (active).
Turning to `CCc1c2c(nc3ccc(O)cc13)-c1cc3c(c(=O)n1C2)COC(=O)[C@]3(O)CC`, the Potency is 0.0118 µM (active).
Regarding `CC1(C)CCC(c2ccc(Cl)cc2)=C(CN2CCN(c3ccc(C(=O)NS(=O)(=O)c4ccc(N[C@H](CCN5CCOCC5)CSc5ccccc5)c(S(=O)(=O)C(F)(F)F)c4)cc3)CC2)C1`, the Potency is 0.187 µM (active).
The same measure, in the same setting: the result for `CN1CCN(c2ccc3nc(-c4c(N)c5c(F)cccc5[nH]c4=O)[nH]c3c2)CC1` reads 13.2 µM (active).
Take `CC[C@@H]1C(=O)N(C)c2cnc(Nc3ccc(C(=O)NC4CCC(N5CCN(CC6CC6)CC5)CC4)cc3OC)nc2N1C(C)C` (stereo not given in full): the Potency was 1.87 µM (active).
For the molecule `Cc1cnc(Nc2ccc(F)cc2Cl)nc1-c1c[nH]c(C(=O)N[C@H](CO)c2cccc(Cl)c2)c1`, the Potency is 16.6 µM (active).
Consider `Nc1ccccc1NC(=O)c1ccc(CNc2nccc(-c3cccnc3)n2)cc1`, for which the Potency is 0.743 µM (active).
Still for that read-out and setting: the result for `COc1cc2c(NC3CCN(C(C)C)CC3)nc(C3CCCCC3)nc2cc1OCCCN1CCCC1` reads 6.62 µM (active).
Same read-out and setting: the result for `COCCn1c2c([n+](Cc3cnccn3)c1C)C(=O)c1ccccc1C2=O` reads 0.0042 µM (active); that for `C[C@@H](Oc1cc(-c2cnn(C3CCNCC3)c2)cnc1N)c1c(Cl)ccc(F)c1Cl`, 14.8 µM (active).
On to `CCn1nnc2c(N3CCOCC3)nc(-c3ccc(NC(=O)Nc4ccc(C(=O)N5CCN(C)CC5)cc4)cc3)nc21`, for which the Potency was 0.0469 µM (active).
Regarding `OCCCNc1cc(-c2ccnc(Nc3cccc(Cl)c3)n2)ccn1`, the Potency is 0.0935 µM (active).
`CCCCOc1c(C(=O)c2c(F)cc(C)cc2F)cnc2n[nH]cc12`: the Potency was 3.72 µM (active).
In the case of `CN1CCC(CNc2ccc3ncc(-c4cccc(OC(F)(F)F)c4)n3n2)CC1`, the Potency is 20.9 µM (active).
Take `COc1ccc(C(=O)CC2(O)C(=O)Nc3c(Cl)ccc(Cl)c32)cc1` (stereo not given): the Potency is 5.26 µM (active).
Regarding `COc1ccc2c(OCc3nnc4ccc(-c5ccccc5)nn34)ccnc2c1`, the “viability (% of control)” value was 109%.
Consider `C#Cc1cccc(Nc2ncnc3cc(OC)c(OCCCCCCC(=O)NO)cc23)c1`, for which the Potency is 0.166 µM (active).
